Of roughly 7,900 targets only a part is listed; those with a hit were picked by preference. About 0.6% of all pairs of compound and target were hits. A number with no mark means an inactive call.
What was measured:
Experiment in all cases: log2 fold change, soluble protein after heating vs DMSO (PISA); higher = thermal stabilisation; K562 cells, 10 uM, 30 min; active = over 0.2 and 3.5 SD of the protein, either way, in both replicates (recomputed)
bafetinib = compound: Cc1ccc(NC(=O)c2ccc(CN3CC[C@H](N(C)C)C3)c(C(F)(F)F)c2)cc1Nc1nccc(-c2cncnc2)n1 [bafetinib]
Procedure, shortened: (§1)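 Values are thermal stability changes relative to control samples and are taken from duplicates. They are stated as log2 fold changes. Before quantification by TMTpro 16plex LC-MS/MS with equalised channel sums, K562 cells at 2×10^6 cells/mL were treated with 10 μM compound for 30 min, heated in aliquots for 3 min across 48°C-58°C, pooled, extracted in PBS with 0.5% NP-40 at 4°C, and centrifuged at 21,000xg for 90 min to give the soluble supernatant.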

[1] = compound: Cc1cccc(CC(=O)N2CCc3c2ccc(-c2cn(C)c4ncnc(N)c24)c3F)n1
Procedure, shortened: as §1

nilotinib = compound: Cc1cn(-c2cc(NC(=O)c3ccc(C)c(Nc4nccc(-c5cccnc5)n4)c3)cc(C(F)(F)F)c2)cn1 [nilotinib]
Procedure, shortened: as §1

[2] = compound: Cc1nc(Nc2n[nH]c3c2CN(C(=O)N[C@H](CN(C)C)c2ccccc2)C3(C)C)c2sccc2n1
Procedure, shortened: as §1

dasatinib = compound: Cc1nc(Nc2ncc(C(=O)Nc3c(C)cccc3Cl)s2)cc(N2CCN(CCO)CC2)n1 [dasatinib]
Procedure, shortened: as §1

[3] = compound: Cc1ncc(-c2ccnc(Nc3ccc(S(C)(=O)=O)cc3)n2)n1C(C)C
Procedure, shortened: as §1

[4] = compound: Cn1cc(-c2ccc3c(c2)CCN3C(=O)Cc2cccc(C(F)(F)F)c2)c2c(N)ncnc21
Procedure, shortened: as §1

[5] = compound: Cn1cc(-c2ccc3nnc(C(F)(F)c4ccc5ncccc5c4)n3n2)cn1
Procedure, shortened: as §1

tipifarnib = compound: Cn1cncc1[C@@](N)(c1ccc(Cl)cc1)c1ccc2c(c1)c(-c1cccc(Cl)c1)cc(=O)n2C [tipifarnib]
Procedure, shortened: as §1

mubritinib = compound: FC(F)(F)c1ccc(/C=C/c2nc(COc3ccc(CCCCn4ccnn4)cc3)co2)cc1 [mubritinib]
Procedure, shortened: as §1

[6] = compound: NC(=O)Nc1cc(-c2cccc(F)c2)sc1C(=O)N[C@H]1CCCNC1
Procedure, shortened: as §1

[7] = compound: NC(=O)c1cnc(N[C@@H]2CCCC[C@@H]2N)nc1Nc1cccc(-n2nccn2)c1
Procedure, shortened: as §1

[8] = compound: NC1(c2ccc(-c3nc4ccn5c(=O)[nH]nc5c4cc3-c3ccccc3)cc2)CCC1
Procedure, shortened: as §1

[9] = compound: NCC(=O)Nc1ccc(-n2nc(C(F)(F)F)cc2-c2ccc3c(ccc4ccccc43)c2)cc1
Procedure, shortened: as §1

entinostat = compound: Nc1ccccc1NC(=O)c1ccc(CNC(=O)OCc2cccnc2)cc1 [entinostat]
Procedure, shortened: as §1

vorinostat = compound: O=C(CCCCCCC(=O)Nc1ccccc1)NO [vorinostat]
Procedure, shortened: as §1

citarinostat = compound: O=C(CCCCCCNC(=O)c1cnc(N(c2ccccc2)c2ccccc2Cl)nc1)NO [citarinostat]
Procedure, shortened: as §1

silmitasertib = compound: O=C(O)c1ccc2c(c1)nc(Nc1cccc(Cl)c1)c1ccncc12 [silmitasertib]
Procedure, shortened: as §1

[10] = compound: O=C1NC(=O)C(c2cnc3ccccn23)=C1c1cn2c3c(cc(F)cc13)CN(C(=O)N1CCCCC1)CC2
Procedure, shortened: as §1

[11] = compound: c1cc(OCCN2CCCCC2)cc(-c2n[nH]c3ccc(-c4nnc[nH]4)cc23)c1
Procedure, shortened: as §1

Chain of UniProt Q9UPN7 (Q9UPN7 whole entry, looked up): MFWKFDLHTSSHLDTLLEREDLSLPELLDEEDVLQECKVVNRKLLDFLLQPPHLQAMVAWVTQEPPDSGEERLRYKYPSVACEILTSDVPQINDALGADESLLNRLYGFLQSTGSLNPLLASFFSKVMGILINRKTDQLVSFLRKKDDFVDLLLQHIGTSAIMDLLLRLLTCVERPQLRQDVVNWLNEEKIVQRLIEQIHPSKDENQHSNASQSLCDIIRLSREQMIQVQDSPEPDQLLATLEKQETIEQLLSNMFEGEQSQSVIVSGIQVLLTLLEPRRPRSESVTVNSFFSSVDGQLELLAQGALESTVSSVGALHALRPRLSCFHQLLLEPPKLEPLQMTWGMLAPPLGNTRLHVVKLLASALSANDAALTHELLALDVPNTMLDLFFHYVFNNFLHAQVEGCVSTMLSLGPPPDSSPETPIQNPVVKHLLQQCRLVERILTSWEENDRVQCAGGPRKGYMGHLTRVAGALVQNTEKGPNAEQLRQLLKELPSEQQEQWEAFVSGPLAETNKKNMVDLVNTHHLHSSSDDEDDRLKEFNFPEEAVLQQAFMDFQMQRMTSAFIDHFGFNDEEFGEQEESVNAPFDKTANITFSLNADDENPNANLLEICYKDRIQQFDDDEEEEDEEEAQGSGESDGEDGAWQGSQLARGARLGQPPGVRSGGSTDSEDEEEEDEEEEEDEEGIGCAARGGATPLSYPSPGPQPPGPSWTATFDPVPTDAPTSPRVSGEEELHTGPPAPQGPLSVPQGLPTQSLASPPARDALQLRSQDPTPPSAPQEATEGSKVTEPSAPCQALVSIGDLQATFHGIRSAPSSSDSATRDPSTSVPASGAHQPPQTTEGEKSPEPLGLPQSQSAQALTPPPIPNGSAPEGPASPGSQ
Chain of UniProt Q08752 (Q08752 whole entry, looked up): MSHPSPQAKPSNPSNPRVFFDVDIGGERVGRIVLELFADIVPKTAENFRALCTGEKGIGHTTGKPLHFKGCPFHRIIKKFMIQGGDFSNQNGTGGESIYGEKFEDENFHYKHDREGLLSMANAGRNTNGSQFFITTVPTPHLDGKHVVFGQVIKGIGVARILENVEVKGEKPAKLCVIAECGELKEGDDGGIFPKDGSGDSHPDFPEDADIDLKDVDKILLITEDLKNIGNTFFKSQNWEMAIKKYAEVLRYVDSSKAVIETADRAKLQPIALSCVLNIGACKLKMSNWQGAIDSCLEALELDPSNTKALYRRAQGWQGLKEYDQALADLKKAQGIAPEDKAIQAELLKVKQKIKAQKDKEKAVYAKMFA
Chain of UniProt Q86T03 (Q86T03 whole entry, looked up): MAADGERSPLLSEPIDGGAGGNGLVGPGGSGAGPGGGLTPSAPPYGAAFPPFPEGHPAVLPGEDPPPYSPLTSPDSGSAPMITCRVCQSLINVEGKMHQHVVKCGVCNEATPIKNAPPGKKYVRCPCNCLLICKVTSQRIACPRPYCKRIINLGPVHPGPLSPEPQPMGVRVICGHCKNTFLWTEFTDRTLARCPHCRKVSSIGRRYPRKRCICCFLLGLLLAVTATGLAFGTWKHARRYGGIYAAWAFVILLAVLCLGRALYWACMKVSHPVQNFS
Chain of UniProt P35227 (P35227 whole entry, looked up): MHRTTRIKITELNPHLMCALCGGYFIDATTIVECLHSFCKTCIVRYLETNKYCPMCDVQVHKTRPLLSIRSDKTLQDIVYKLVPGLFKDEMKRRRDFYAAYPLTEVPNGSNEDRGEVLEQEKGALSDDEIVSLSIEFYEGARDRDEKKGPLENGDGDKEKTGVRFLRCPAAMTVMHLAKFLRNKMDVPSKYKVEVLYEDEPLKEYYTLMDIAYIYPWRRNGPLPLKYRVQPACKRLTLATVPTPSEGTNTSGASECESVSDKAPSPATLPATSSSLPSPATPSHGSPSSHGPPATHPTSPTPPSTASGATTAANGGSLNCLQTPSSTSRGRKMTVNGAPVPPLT
Chain of UniProt Q5VU43 (Q5VU43 whole entry, looked up): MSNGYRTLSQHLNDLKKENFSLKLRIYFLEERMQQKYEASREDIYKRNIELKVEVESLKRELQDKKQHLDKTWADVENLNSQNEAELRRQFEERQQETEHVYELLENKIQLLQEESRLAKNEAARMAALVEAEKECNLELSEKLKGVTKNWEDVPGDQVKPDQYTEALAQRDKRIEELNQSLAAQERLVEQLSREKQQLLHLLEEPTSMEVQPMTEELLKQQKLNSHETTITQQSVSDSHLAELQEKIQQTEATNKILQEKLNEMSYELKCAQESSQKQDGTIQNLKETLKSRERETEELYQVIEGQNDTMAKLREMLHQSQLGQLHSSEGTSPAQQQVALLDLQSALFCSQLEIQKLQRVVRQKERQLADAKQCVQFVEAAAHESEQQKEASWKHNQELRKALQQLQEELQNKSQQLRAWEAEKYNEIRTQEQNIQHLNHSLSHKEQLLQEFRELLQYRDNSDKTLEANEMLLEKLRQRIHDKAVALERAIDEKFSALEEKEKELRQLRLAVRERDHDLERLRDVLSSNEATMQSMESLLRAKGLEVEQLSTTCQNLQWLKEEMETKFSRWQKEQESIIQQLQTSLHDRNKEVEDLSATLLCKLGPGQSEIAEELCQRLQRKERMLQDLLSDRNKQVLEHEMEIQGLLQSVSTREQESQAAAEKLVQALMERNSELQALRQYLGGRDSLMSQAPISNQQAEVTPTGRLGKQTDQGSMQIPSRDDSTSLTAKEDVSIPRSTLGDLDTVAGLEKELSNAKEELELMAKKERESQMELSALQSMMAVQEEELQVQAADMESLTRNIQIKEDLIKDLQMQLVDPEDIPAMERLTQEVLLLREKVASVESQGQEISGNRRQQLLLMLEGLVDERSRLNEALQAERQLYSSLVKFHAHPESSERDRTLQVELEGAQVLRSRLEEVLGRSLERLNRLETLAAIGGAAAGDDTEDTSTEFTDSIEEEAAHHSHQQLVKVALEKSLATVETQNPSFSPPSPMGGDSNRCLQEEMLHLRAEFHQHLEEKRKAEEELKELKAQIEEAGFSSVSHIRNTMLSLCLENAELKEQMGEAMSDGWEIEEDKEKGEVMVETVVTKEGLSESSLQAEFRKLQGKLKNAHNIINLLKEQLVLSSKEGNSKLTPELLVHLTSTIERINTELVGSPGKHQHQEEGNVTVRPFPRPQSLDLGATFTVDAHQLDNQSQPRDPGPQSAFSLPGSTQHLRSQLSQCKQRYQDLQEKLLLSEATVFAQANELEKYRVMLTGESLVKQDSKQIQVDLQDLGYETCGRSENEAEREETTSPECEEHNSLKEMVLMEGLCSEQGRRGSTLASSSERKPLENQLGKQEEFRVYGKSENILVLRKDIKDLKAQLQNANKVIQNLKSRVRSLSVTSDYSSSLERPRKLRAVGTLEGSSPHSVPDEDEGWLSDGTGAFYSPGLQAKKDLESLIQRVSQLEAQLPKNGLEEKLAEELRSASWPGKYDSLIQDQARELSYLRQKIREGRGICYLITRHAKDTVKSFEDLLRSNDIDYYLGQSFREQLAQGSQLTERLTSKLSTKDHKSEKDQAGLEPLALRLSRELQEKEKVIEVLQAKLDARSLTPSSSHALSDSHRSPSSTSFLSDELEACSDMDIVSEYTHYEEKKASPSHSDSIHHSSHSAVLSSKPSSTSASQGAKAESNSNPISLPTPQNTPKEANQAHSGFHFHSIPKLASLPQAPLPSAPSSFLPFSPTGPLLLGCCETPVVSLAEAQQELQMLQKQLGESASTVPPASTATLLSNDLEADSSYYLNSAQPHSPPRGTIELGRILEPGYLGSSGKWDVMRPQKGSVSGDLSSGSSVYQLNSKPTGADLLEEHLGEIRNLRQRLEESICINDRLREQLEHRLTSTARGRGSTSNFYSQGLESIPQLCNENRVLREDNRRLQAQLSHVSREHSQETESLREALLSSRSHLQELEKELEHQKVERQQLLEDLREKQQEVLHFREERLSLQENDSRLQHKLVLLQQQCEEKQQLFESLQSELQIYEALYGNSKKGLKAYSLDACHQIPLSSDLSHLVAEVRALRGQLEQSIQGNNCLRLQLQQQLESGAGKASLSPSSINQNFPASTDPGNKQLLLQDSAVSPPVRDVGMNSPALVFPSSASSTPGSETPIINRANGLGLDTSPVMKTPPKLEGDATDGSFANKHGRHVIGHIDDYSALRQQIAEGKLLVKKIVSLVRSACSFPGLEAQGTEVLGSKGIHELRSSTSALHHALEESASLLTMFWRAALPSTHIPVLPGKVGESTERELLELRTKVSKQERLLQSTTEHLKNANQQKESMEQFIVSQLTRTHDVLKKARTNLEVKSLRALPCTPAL
Chain of UniProt P78356 (P78356 whole entry, looked up): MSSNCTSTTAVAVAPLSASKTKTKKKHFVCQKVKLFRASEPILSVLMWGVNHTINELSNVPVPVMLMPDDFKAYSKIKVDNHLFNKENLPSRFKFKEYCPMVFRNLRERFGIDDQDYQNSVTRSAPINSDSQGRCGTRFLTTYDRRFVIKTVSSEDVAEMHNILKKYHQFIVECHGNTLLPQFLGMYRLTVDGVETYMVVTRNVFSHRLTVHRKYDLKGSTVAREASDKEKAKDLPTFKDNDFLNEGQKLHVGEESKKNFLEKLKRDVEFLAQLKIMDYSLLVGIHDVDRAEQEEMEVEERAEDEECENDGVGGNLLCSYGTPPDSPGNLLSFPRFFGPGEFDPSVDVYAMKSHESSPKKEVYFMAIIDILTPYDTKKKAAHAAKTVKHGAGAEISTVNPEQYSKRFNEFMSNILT

| Target | log2 fold change (bafetinib) | log2 fold change [1] | log2 fold change (nilotinib) | log2 fold change [2] | log2 fold change (dasatinib) | log2 fold change [3] | log2 fold change [4] | log2 fold change [5] | log2 fold change (tipifarnib) | log2 fold change (mubritinib) | log2 fold change [6] | log2 fold change [7] | log2 fold change [8] | log2 fold change [9] | log2 fold change (entinostat) | log2 fold change (vorinostat) | log2 fold change (citarinostat) | log2 fold change (silmitasertib) | log2 fold change [10] | log2 fold change [11] |
| --- | --- | --- | --- | --- | --- | --- | --- | --- | --- | --- | --- | --- | --- | --- | --- | --- | --- | --- | --- | --- |
| PPP6R1 (UniProt Q9UPN7) | -0.024 | 0.022 | 0.003 | -0.031 | -0.02 | -0.008 | 0.003 | 0.02 | 0.01 | 0.043 | 0.023 | -0.066 | -0.09 | 0.011 | -0.018 | 0.023 | 0.054 | 0.013 | -0.055 | -0.05 |
| PIP4P1 isoform 2 (UniProt Q86T03) | -0.044 | 0.102 | 0.031 | -0.004 | 0.051 | -0.016 | -0.158 | 0.01 | 0.112 | -0.037 | 0.012 | 0.086 | -0.326 | 0.095 | 0.042 | -0.019 | 0.01 | 0.054 | 0.043 | -0.031 |
| PCGF2 (UniProt P35227) | 0.015 | -0.035 | -0.097 | -0.235 | -0.127 | 0.028 | 0.004 | 0.081 | 0.001 | -0.001 | -0.164 | -0.125 | -0.048 | -0.025 | 0.114 | -0.059 | 0.134 | 0.051 | -0.069 | -0.022 |
| PDE4DIP isoform 4 (UniProt Q5VU43) | 0.022 | -0.071 | -0.054 | -0.113 | 0.037 | -0.027 | 0.021 | 0.021 | 0.038 | 0.022 | 0.113 | -0.006 | 0.009 | 0.011 | 0.015 | -0.025 | 0.018 | -0.041 | -0.03 | -0.039 |
| PIP4K2B (UniProt P78356) | 0.258 | 0.011 | 0.085 | 0.05 | 0.139 | 0.538 (active) | 0.055 | 0.172 | -0.03 | -0.083 | 0.06 | 0.083 | -0.053 | 0.118 | 0.096 | 0.053 | -0.009 | 0.202 | 0.044 | 0.069 |
| PPID (UniProt Q08752) | 0.015 | 0.075 | -0.113 | -0.13 | -0.206 | 0.062 | 0.023 | 0.076 | -0.148 | -0.005 | -0.073 | -0.075 | -0.093 | -0.065 | 0.049 | 0.108 | 0.108 | 0.095 | -0.028 | 0 |
